Paper PMC7862700, “An all-to-all approach to the identification of sequence-specific readers for epigenetic DNA modifications on cytosine”

How the values were obtained:
Assay in all cases: DAPPL (digital affinity profiling via proximity ligation, sequencing); 10 mM Tris-HCl pH 7.5, 50 mM NaCl, 1 mM DTT, 4% glycerol, room temperature, 30 min; GST-TFs on glutathione beads, 16-mer random dsDNA library, 0.1% formaldehyde crosslink after washing; high values mean tight binding
FEV = target: T1, FEV (Homo sapiens, UniProt Q99581 1-238); settings: protein: recombinant; tags: N-terminal GST; dsDNA, one strand shown
T1 sequence: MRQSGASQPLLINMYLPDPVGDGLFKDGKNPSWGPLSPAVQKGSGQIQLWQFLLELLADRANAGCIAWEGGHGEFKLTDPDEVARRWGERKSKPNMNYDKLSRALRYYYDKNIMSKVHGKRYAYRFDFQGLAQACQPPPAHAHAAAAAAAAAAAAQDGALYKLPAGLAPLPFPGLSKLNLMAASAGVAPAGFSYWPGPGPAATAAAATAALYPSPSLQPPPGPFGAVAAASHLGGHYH
How it was run: (§1)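 The binding signal reported is, for every hexamer, its read frequency for a factor over its read frequency for the tag-only sample. Reads came from pools of yeast-expressed, GST-fused human transcription factors on glutathione beads, barcoded with DNA and mixed with that sample, which were incubated with 200 nmole of a random double-stranded 16-mer DNA library in Tris/NaCl/DTT/glycerol buffer at room temperature for 30 min. After washing, the pools were crosslinked with 0.1% formaldehyde, proximity-ligated with BsaI/T4 ligase for 1 h at 37 °C, PCR-amplified and sequenced on an Illumina NextSeq500.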

ETV5 = ETV5 (Homo sapiens, UniProt P41161 1-510); settings: protein: recombinant; tags: N-terminal GST; dsDNA, one strand shown
How it was run: as §1

HSF1 = HSF1 (Homo sapiens, UniProt Q00613 1-529); settings: protein: recombinant; tags: N-terminal GST; chain copies: 3; dsDNA, one strand shown
How it was run: as §1

SPIC = target: T2, SPIC (Homo sapiens, UniProt Q8N5J4 1-248); settings: protein: recombinant; tags: N-terminal GST; dsDNA, one strand shown
T2 sequence: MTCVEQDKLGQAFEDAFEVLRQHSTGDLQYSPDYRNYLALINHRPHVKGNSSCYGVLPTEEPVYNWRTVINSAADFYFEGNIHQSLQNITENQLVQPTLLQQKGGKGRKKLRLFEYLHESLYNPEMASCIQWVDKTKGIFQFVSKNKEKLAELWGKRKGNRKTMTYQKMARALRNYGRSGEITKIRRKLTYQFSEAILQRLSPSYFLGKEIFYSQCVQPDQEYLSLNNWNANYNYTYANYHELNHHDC
How it was run: as §1

ELF4 = ELF4 (Homo sapiens, UniProt Q99607 1-663); settings: protein: recombinant; tags: N-terminal GST; dsDNA, one strand shown
How it was run: as §1

ELK4 = target: T3, ELK4 (Homo sapiens, UniProt P28324-2 1-405); settings: protein: recombinant; tags: N-terminal GST; dsDNA, one strand shown
T3 sequence: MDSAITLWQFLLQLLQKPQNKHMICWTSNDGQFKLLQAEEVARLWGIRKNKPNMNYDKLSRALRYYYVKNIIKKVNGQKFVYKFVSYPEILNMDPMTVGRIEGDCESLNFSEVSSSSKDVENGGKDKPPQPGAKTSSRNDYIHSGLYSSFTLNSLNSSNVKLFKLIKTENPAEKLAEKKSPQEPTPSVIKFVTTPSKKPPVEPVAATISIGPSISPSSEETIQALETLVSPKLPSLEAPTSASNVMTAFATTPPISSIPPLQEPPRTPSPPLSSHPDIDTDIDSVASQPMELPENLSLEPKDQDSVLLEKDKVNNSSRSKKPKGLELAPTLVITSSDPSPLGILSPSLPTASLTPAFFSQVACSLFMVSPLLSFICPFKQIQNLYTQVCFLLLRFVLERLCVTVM
How it was run: as §1

ETV2 = target: T4, ETV2 (Homo sapiens, UniProt O00321 1-342); settings: protein: recombinant; tags: N-terminal GST; dsDNA, one strand shown
T4 sequence: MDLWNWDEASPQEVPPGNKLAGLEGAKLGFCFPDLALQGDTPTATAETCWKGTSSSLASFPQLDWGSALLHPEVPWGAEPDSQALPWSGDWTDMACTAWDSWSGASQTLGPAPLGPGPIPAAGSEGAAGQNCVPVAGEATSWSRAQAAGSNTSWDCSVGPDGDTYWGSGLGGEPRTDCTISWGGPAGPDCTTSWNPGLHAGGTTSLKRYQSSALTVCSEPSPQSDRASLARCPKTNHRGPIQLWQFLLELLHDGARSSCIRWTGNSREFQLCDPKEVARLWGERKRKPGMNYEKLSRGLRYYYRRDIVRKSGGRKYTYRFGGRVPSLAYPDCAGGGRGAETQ
How it was run: as §1

ELF3 = target: T5, ELF3 (Homo sapiens, UniProt P78545 1-371); settings: protein: recombinant; tags: N-terminal GST; dsDNA, one strand shown
T5 sequence: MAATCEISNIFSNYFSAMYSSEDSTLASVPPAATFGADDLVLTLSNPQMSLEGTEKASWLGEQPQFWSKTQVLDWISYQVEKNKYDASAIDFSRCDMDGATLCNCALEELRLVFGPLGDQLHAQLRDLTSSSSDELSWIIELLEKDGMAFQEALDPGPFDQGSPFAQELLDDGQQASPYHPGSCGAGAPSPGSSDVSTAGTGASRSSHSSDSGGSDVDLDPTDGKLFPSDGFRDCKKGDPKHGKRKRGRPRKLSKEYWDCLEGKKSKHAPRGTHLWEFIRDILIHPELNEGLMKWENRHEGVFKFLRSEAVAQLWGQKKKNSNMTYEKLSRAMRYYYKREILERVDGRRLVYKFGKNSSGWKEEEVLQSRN
How it was run: as §1

Sequence of ELF4 (Q99607 whole entry): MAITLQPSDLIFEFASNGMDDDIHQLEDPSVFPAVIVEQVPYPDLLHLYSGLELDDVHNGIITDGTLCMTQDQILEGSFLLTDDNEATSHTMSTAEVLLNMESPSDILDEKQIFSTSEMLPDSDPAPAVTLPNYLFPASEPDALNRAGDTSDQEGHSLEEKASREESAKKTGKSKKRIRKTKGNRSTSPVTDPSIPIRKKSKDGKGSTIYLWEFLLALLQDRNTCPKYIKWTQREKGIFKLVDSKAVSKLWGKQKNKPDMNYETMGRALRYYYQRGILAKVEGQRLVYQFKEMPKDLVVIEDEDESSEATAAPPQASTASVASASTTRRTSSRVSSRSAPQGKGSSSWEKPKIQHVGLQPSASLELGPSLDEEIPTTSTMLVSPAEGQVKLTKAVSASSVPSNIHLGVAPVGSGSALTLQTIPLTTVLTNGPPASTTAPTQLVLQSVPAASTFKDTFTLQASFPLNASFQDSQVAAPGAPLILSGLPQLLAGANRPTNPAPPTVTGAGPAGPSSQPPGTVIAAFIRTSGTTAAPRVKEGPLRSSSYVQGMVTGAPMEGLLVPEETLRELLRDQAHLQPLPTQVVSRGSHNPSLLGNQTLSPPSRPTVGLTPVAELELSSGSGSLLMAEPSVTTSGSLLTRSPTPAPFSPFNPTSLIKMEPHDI
Sequence of ETV5 (P41161 whole entry): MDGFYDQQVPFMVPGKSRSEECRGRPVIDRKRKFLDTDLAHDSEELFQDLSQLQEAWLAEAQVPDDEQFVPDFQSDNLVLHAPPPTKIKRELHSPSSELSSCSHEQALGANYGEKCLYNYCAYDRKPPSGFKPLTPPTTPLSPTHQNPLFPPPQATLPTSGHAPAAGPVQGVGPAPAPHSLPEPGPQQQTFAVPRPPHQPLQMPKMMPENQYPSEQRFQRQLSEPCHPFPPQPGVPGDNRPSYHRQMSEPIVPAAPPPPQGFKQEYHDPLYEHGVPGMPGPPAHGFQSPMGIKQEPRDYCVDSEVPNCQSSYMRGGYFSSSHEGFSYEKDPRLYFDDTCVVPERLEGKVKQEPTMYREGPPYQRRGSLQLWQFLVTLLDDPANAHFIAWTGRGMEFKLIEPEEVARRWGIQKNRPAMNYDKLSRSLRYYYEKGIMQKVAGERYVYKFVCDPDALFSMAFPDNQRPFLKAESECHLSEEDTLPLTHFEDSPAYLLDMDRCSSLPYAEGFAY
Sequence of HSF1 (Q00613 whole entry): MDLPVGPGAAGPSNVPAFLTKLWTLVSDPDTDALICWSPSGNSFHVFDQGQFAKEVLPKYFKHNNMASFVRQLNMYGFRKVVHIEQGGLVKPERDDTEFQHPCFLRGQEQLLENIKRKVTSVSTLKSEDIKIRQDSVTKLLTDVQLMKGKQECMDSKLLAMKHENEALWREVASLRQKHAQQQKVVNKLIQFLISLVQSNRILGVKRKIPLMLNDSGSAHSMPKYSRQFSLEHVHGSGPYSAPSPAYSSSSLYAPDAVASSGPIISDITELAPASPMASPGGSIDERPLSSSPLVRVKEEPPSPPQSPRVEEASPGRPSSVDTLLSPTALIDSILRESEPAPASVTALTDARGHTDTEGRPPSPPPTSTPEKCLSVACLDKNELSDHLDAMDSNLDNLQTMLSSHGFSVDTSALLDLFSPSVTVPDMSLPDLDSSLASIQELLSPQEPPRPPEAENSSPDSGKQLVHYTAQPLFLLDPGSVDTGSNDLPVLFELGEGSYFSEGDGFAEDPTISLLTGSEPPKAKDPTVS

Sequence: CAATTG
- binding signal (FEV): 1.18 fold enrichment (6-mer frequency, TF over GST control)
- binding signal (ETV5): 1.2 fold enrichment (6-mer frequency, TF over GST control)
- binding signal (HSF1): 1.04 fold enrichment (6-mer frequency, TF over GST control)
- binding signal (SPIC): 1.28 fold enrichment (6-mer frequency, TF over GST control)
- binding signal (ELF4): 1.27 fold enrichment (6-mer frequency, TF over GST control)
- binding signal (ELK4): 1.04 fold enrichment (6-mer frequency, TF over GST control)
- binding signal (ETV2): 1.16 fold enrichment (6-mer frequency, TF over GST control)
- binding signal (ELF3): 1.32 fold enrichment (6-mer frequency, TF over GST control)
